# Experimental data published in PubChem BioAssay (NCATS).
# Results filed as inconclusive are left out. The source made the active and inactive calls. The call rests on the fitted dose curve; in most records, active means well fitted cell-killing curve with a large enough effect; inconclusive means small, poorly fitted or top-dose-only effect; inactive means no such curve, though single readings can be large or run the other way.
# Assay: qHTS of pediatric cancer cell lines to identify multiple opportunities for drug repurposing: Primary screen for Rh41 cells (AID 1347108); further: nearly all actives have a fitted effect of over 70% in size;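 on activity change, negative = cytotoxic: luminescence drop marks cytotoxic hits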
# Settings: Rh41 rhabdomyosarcoma viability, CellTiter-Glo luminescence, 48 h; series mostly up to 46 µM; activity change, negative = cytotoxic: at the top concentration
# Text: Drug repurposing or repositioning has been offered as a strategy for drug development in oncology programs. This approach has special potential for childhood cancers and other rare or orphan diseases, where the expected return on new drug development has been a disincentive to pharmaceuticals. […] In this project we exploit the poly-pharmacology of drugs to discover new indications via phenotypic screening of a panel of 19 well-characterized cell lines derived from solid tumors seen in children and adolescents. The goal is to identify approved drugs with previously unrecognized anticancer properties that has the potential to reveal new mechanisms and biological processes involved in carcinogenesis or drug resistance. We employed a titration-based paradigm (quantitative high-throughput screening or qHTS), where all compounds were tested at multiple concentrations for their effect on cell viability. Concentration-response curves (CRCs) were derived directly from the primary screen, and both potency and efficacy values were used to identify compounds with robust bioactivity profiles. We screened the NIH Chemical Genomics Center (NCGC) Pharmaceutical Collection (NPC) and Mechanism Interrogation Plate (MIPE) small molecule collections of approved and investigational compounds against these cell lines; and measured metabolically active cells after 48 hours of compound treatment as a proxy for cell viability. […] Assay Submitter: Nathalia J. Martinez, National Center for Advancing Translational Sciences, National Institutes of Health, Rockville, MD, USA; email: natalia.martinez@nih.gov Shen, M et al. Quantitative high-throughput phenotypic screening of pediatric cancer cell lines identifies multiple opportunities for drug repurposing. Oncotarget 2017 Dec 19;9(4):4758-4772. PMID 29435139.
# The cells were obtained from University of North Carolina (UNC), Pediatric Preclinical Testing Program (PPT), and Coriell Institute (CI). qHTS cell viability assay: Cells were assayed in growth media at a density of 500-1,000 cells/well. Five microliters of cells were dispensed into 1,536-well, white, solid-bottom, TC-treated plates (Greiner Bio One) using a multidrop dispenser and incubated at 37 degrees C, 5% CO2, under a humidified atmosphere for 5 hours. Twenty-three nanoliters of compounds and controls (neutral control DMSO or positive control bortezomib at final concentration of 2.3 µM) were subsequently transferred by Kalypsys pintool. For primary screens, the MIPE collection was tested at 11-point dilutions (final concentrations range from 0.78 nM to 46 µM) and the NPC collection at 8-point dilutions (final concentrations range from 0.59 nM to 46 µM). Compounds tested in follow-up screens were assayed at 11-point dilutions. Cells were incubated for 48 hours, followed by addition of 3 µL of CellTiter-Glo (Promega). After a 15 min incubation at room temperature, samples were analyzed for luminescence intensity using a ViewLux High-throughput CCD imager equipped with clear filters.
# Potency means the concentration at half of the fitted maximal effect.
SMILES,"activity change, negative = cytotoxic",Potency
CNCCCN1c2ccccc2CCc2ccccc21,17.8% (inactive),–
CCCCCN(CCCCC)C(=O)C(CCC(=O)O)NC(=O)c1ccc(Cl)c(Cl)c1 (stereo not given),11.6% (inactive),–
NC(Cc1ccc(Cl)cc1)C(=O)O (stereo not given),28% [at 0.597 µM] (inactive),–
NS(=O)(=O)c1cc2c(cc1Cl)NC(C1CC3C=CC1C3)NS2(=O)=O (stereo not given),26.7% (inactive),–
CN(C)CCCN1c2ccccc2Sc2ccccc21,14.5% (inactive),–
CC(=O)OC(C)C[N+](C)(C)C (stereo not given),-7.68% (inactive),–
CCCOc1ccccc1-c1nc2n[nH]nc2c(=O)[nH]1,15.3% (inactive),–
Cc1nc2sccn2c(=O)c1CCN1CCC(=C(c2ccc(F)cc2)c2ccc(F)cc2)CC1,4.23% (inactive),–
CNCCC(Oc1ccccc1OC)c1ccccc1 (stereo not given),12.9% (inactive),–
Brc1c(NC2=NCCN2)ccc2nccnc12,10.8% (inactive),–
Cc1ccc(/C(=C\CN2CCCC2)c2ccccn2)cc1,5.31% (inactive),–
CCCCNc1c(C(=O)OCC)c(C)nc2c1cnn2CC,-13.5% (inactive),–
CO[C@@]1(NC(=O)CSCC#N)C(=O)N2C(C(=O)O)=C(CSc3nnnn3C)CS[C@@H]21,5.5% (inactive),–
CCn1ccnc1CC1COc2ccccc2O1 (stereo not given),16.9% (inactive),–
C[C@]12C=CC(=O)C=C1CC[C@H]1[C@@H]3C[C@@H](O)[C@](O)(C(=O)CO)[C@@]3(C)C[C@H](O)[C@@]12F,23.8% (inactive),–
CC(=O)Nc1nnc(S(N)(=O)=O)s1,22.5% (inactive),–
Cc1nnc(SCC2=C(C(=O)O)N3C(=O)[C@@H](NC(=O)Cn4cnnn4)[C@H]3SC2)s1,28.1% (inactive),–
CN(C)C/C=C(/c1ccc(Br)cc1)c1cccnc1,22.7% (inactive),–
C[C@]12CCC(=O)C=C1CC[C@@H]1[C@@H]2CC[C@@]2(C)[C@H]1CC[C@]2(O)C(=O)CO,15.5% (inactive),–
O=C(CCNNC(=O)c1ccncc1)NCc1ccccc1,9.22% (inactive),–

SMILES,"activity change, negative = cytotoxic",Potency
CCOC(=O)C1=C(C)NC(C)=C(C(=O)OC)C1c1cccc(Cl)c1Cl (stereo not given),3.78% (inactive),–
CC(=O)OCC1=C(C(=O)O)N2C(=O)[C@@H](NC(=O)Cc3cccs3)[C@H]2SC1,30.6% (inactive),–
CNC1(C)C2CCC(C2)C1(C)C (stereo not given),-11.3% (inactive),–
CC1=C(C)C(=O)C(CCCCC#CCCCC#CCO)=C(C)C1=O,2.52% (inactive),–
O=C(O)CP(=O)(O)O,25.3% (inactive),–
CC(C)NCC(O)c1cc(O)cc(O)c1 (stereo not given),11.6% (inactive),–
O=C(O)CN(CCOCCOCCN(CC(=O)O)CC(=O)O)CC(=O)O,18.7% [at 0.597 µM] (inactive),–
CC[N+](C)(C)c1cccc(O)c1,17.3% (inactive),–
O=C(O)CCCCCCCC(=O)O,24.8% (inactive),–
CCN(CC)CCCN(c1ccccc1)C1Cc2ccccc2C1,2.93% (inactive),–
CC(=O)Oc1cc(C(C)C)c(OCCN(C)C)cc1C,31.4% (inactive),–
CCCCNc1ccc(C(=O)OCCN(C)C)cc1,36.4% (inactive),–
Cc1ccc(S(=O)(=O)NC(=O)NN2CCCCCC2)cc1,12.1% (inactive),–
O=C(CCCN1CCC(O)(c2cccc(C(F)(F)F)c2)CC1)c1ccc(F)cc1,17.8% (inactive),–
CN(C)C(=O)Oc1cccc([N+](C)(C)C)c1,32.2% (inactive),–
FC(F)(F)c1ccccc1-n1ccnc1,31.9% (inactive),–
CCOC(=O)c1cnc2c(cnn2CC)c1NN=C(C)C,14.7% (inactive),–
CCN(Cc1ccncc1)C(=O)C(CO)c1ccccc1 (stereo not given),9.44% (inactive),–
CC1=NS(=O)(=O)c2cc(Cl)ccc2N1,22.5% (inactive),–
CC(=O)[C@]1(O)Cc2c(O)c3c(c(O)c2[C@@H](O[C@H]2C[C@H](N)[C@H](O)[C@H](C)O2)C1)C(=O)c1ccccc1C3=O,–,841 nM (active)
